In PubChem BioAssay (NCI):
About 83,000 compounds went through this panel and 20% of them were active in at least one assay; those are over-represented in the sample as a whole.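 Single-concentration screen, 48 h exposure, 96-well plates. Endpoint: percent growth. Below 10 = active.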 A number with no mark means an inactive call. Activity calls are given as the source filed them.

How the values were obtained:
Experiment in all cases: NCI-60 one-dose screen, 48 h (100 = growth as untreated, 0 = no growth, -100 = all killed)
HCT-15 colon = conditions: 10 µM unless noted
HT29 colon = conditions: 10 µM unless noted
SNB-75 CNS = conditions: 10 µM unless noted
SNB-19 CNS = conditions: 10 µM unless noted
U251 CNS = conditions: 10 µM unless noted
PC-3 prostate = conditions: 10 µM unless noted
SK-MEL-5 melanoma = conditions: 10 µM unless noted
UACC-62 melanoma = conditions: 10 µM unless noted
LOX IMVI melanoma = conditions: 10 µM unless noted
SK-MEL-28 melanoma = conditions: 10 µM unless noted
SK-MEL-2 melanoma = conditions: 10 µM unless noted
EKVX NSCLC = conditions: 10 µM unless noted
SN12C renal = conditions: 10 µM unless noted
UO-31 renal = conditions: 10 µM unless noted
TK-10 renal = conditions: 10 µM unless noted
ACHN renal = conditions: 10 µM unless noted
CAKI-1 renal = conditions: 10 µM unless noted
A498 renal = conditions: 10 µM
HL-60(TB) leukemia = conditions: 10 µM unless noted
CCRF-CEM leukemia = conditions: 10 µM unless noted

| Structure (SMILES) | growth (HCT-15 colon) | growth (HT29 colon) | growth (SNB-75 CNS) | growth (SNB-19 CNS) | growth (U251 CNS) | growth (PC-3 prostate) | growth (SK-MEL-5 melanoma) | growth (UACC-62 melanoma) | growth (LOX IMVI melanoma) | growth (SK-MEL-28 melanoma) | growth (SK-MEL-2 melanoma) | growth (EKVX NSCLC) | growth (SN12C renal) | growth (UO-31 renal) | growth (TK-10 renal) | growth (ACHN renal) | growth (CAKI-1 renal) | growth (A498 renal) | growth (HL-60(TB) leukemia) | growth (CCRF-CEM leukemia) |
| --- | --- | --- | --- | --- | --- | --- | --- | --- | --- | --- | --- | --- | --- | --- | --- | --- | --- | --- | --- | --- |
| COc1cc(/C=N/C2=C(C#N)C(c3ccco3)c3c(c4cc(C)ccc4oc3=O)O2)cc(OC)c1OC (stereo not given) | 91.8% | 109% | 82.7% | 98.2% | 96.6% | 89.9% | 93.5% | 55.6% | 88.5% | 81.7% | 94.1% | 95.1% | 99.5% | 67.9% | 109% | 90.1% | 85.8% | 86.6% | 96.1% | 96.5% |
| CC12CCC(O)CC1=CCC1C2CCC2(C)C(O)CCC12 (stereo not given) | 105% | 101% | 88% | 86.7% | 105% | 94.1% | 98.2% | 102% | 99.5% | 106% | 110% | 71.9% | 105% | 98.5% | 105% | 107% | 93.2% | 81.1% | 115% | 94.9% |
| CCOC(=O)c1c(C)n(Cc2ccccc2)c2cc(CN(C)C)c(O)cc12 | 63.4% | 37% | 50.5% | 72.2% | 67.8% | 57.4% | 82.5% | 58.4% | 28.8% | 80.2% | 92.1% | 64.1% | 57.8% | 43.8% | 68.8% | 81.5% | 61.6% | 43.2% | 62% | 41.2% |
| COc1cc2c(c(OC)c1OC)-c1ccc([O-])c(=O)cc1[C@@H](NC(C)=O)CC2.COc1cc2c(c(OC)c1OC)-c1ccc([O-])c(=O)cc1[C@@H](NC(C)=O)CC2.[Cu+2] | 15.8% | 9.61% (active) | 50.1% | 25.2% | 22.3% | 35.1% | 19.2% | 23.5% | 36.3% | 48.5% | -4.65% (active) | 62% | 43.5% | 22.2% | 71.7% | 53.6% | 34.1% | 14.9% | -44.9% (active) | 9.3% (active) |
| C[C@@]1(CCCCCCCCCc2ccc(O)cc2)C[C@]2(C)OC(=O)C[C@@H]2OO1 | 83.7% | 102% | 95% | 96.6% | 92.8% | 61.7% | 105% | 95.2% | -81.2% (active) | 99.5% | 117% | 98.7% | 98.5% | 16.7% | 112% | 65.5% | 65.1% | 104% | 81% | 75.4% |
| O=C1C(=Cc2cn(Cc3ccccc3)c3ccccc23)C(=O)N(Cc2ccccc2)C(=O)N1Cc1ccccc1 | 85.8% | 111% | 45% | 87.1% | 75.7% | 90.3% | 104% | 53.1% | 87.2% | 110% | 83.9% | 97.5% | 101% | 73.3% | 40.7% | 86.2% | 94.6% | -95.7% (active) | 96.4% | 118% |
| O=[As](O)(O)c1ccccc1[As](=O)(O)O | 91.1% | 109% | 116% | 109% | 93.6% | 93.3% | 107% | 98.5% | 87.6% | 117% | 119% | 110% | 110% | 78.8% | 119% | 91.1% | 94.5% | 102% | 113% | 110% |
| CC(=O)Oc1ccccc1C(=O)NCCC[Se]C#N | -30.6% (active) | 91.1% | -35.1% (active) | -70.3% (active) | -62.1% (active) | 20.6% | 35.4% | 71.3% | -49% (active) | 7.94% (active) | 44.3% | 44.5% | -17.3% (active) | -37.8% (active) | -65.7% (active) | 6.63% (active) | 0.654% (active) | -2.68% (active) | 5.1% (active) | 22.9% |
| NC(=O)CNc1ccc([As]=[As]c2ccc(NCC(N)=O)cc2)cc1 (stereo not given) | 44.1% | 38.9% | 24.5% | 48.6% | 12% | 58.3% | 23.7% | 26.1% | 26.2% | 74.6% | 33.8% | 23.1% | 34% | 54.4% | 58.1% | 71.2% | 12.5% | 58.1% | 19.8% | 10.9% |
| CN[C@@]1(c2ccccc2Cl)CCCC[C@@H]1NCC1CCCO1 (stereo not given in full) | 104% | 101% | 88.2% | 95.8% | 98.2% | 94.2% | 102% | 96.5% | 97.8% | 101% | 99.7% | 99.2% | 96.8% | 86.4% | 102% | 99.4% | 93.9% | 94.4% | 99.9% | 99.8% |
| O=C(CCCCCNC1=CC(=O)c2ccccc2C1=O)NCCC[Te]c1ccccc1 | -20.1% (active) | -47.5% (active) | -26% (active) | 5.42% (active) | -8.56% (active) | -0.995% (active) | -92.9% (active) | -27.7% (active) | -22.1% (active) | -42% (active) | 8.28% (active) | -31.9% (active) | -8.47% (active) | 16.9% | -14.8% (active) | -71.2% (active) | -55.8% (active) | -57.7% (active) | 28.1% | -15.3% (active) |
| COc1ccc(/C=C/c2cc(OC)c(OC)c(OC)c2)cc1NC(=O)/C=C/c1ccc(F)cc1 | 25.2% | 9.9% (active) | 3.26% (active) | 33.5% | 36.8% | 28.7% | 7.06% (active) | 35.5% | 39% | 47.2% | 49.6% | 47.3% | 39.6% | 39% | 88.4% | 48.4% | 33.9% | -3.96% (active) | -20% (active) | 11% |
| CC1=C(CN)C2=C(C)C3(CC3)[C@@](C)(O)C(=O)C2=C1 | 96.4% | 94.5% | 57.7% | 83.2% | 84% | 88.3% | 98.8% | 97% | 91.6% | 94.8% | 98.5% | 102% | 90.2% | 90.3% | 102% | 97.3% | 94.7% | 68.6% | 88.2% | 110% |
| C[C@@H]1CCC2[C@@H](C)[C@H](OC(=O)CCC(=O)NCCNC(=O)Cc3cc(=O)oc4cc(N(C)C)ccc34)O[C@@H]3O[C@]4(C)CC[C@@H]1C23OO4 (stereo not given in full) | 7.81% (active) | 26.4% | 60.9% | 65% | 34.4% | 19.1% | 33.2% | 31.7% | -7.91% (active) | 57.5% | 40.7% | 35.3% | 32.2% | 13% | 20% | 40.3% | 44.1% | 64.9% | -38.8% (active) | 23% |
